# Assay results reported in publication PMC11062922 (Nature Chemical Biology, 2023).
# Where two headings read alike, the source gives them in different places.
# Key:
# [1] = test system: ADCK3; design: species or system human, MV4-11 + K-562 + COLO205 + SK-N-BE2 + OVCAR-8; conditions: read-out: apparent Kd, n = 1
# [2] = test system: BTK; design: species or system human, MV4-11 + K-562 + COLO205 + SK-N-BE2 + OVCAR-8; conditions: read-out: apparent Kd; compound concentrations: 100 nM and 1000 nM (sheet 'Samples'), CATDS: 0.33731493843611998; n = 1
# [3] = test system: JAK2; design: species or system human, MV4-11 + K-562 + COLO205 + SK-N-BE2 + OVCAR-8; conditions: read-out: apparent Kd; compound concentrations:100 nM and 1000 nM (sheet 'Samples'); n = 1
# [4] = test system: PIK3C3; design: species or system human, MV4-11 + K-562 + COLO205 + SK-N-BE2 + OVCAR-8; conditions: read-out: apparent Kd; compound concentrations:100 nM and 1000 nM (sheet 'Samples'); n = 1
# [5] = test system: TEC; design: species or system human, MV4-11 + K-562 + COLO205 + SK-N-BE2 + OVCAR-8; conditions: read-out: apparent Kd; compound concentrations:100 nM and 1000 nM (sheet 'Samples'); n = 1
# [6] = test system: ZAK; design: species or system human, MV4-11 + K-562 + COLO205 + SK-N-BE2 + OVCAR-8; conditions: read-out: apparent Kd; compound concentrations:100 nM and 1000 nM (sheet 'Samples'); n = 1
# [7] = test system: ADCK1; design: species or system human, MV4-11 + K-562 + COLO205 + SK-N-BE2 + OVCAR-8; conditions: read-out: apparent Kd; compound concentrations: 100 nM and 1000 nM (sheet 'Samples'), CATDS: 0.14562784613858401; n = 1
# [8] = test system: LIMK1; design: species or system human, MV4-11 + K-562 + COLO205 + SK-N-BE2 + OVCAR-8; conditions: read-out: apparent Kd; compound concentrations: 100 nM and 1000 nM (sheet 'Samples'), CATDS: 0.152053831473141; n = 1
# [9] = test system: NEK1; design: species or system human, MV4-11 + K-562 + COLO205 + SK-N-BE2 + OVCAR-8; conditions: read-out: apparent Kd; compound concentrations: 100 nM and 1000 nM (sheet 'Samples'), CATDS: 0.19071251042520401; n = 1
# [10] = test system: NEK3; design: species or system human, MV4-11 + K-562 + COLO205 + SK-N-BE2 + OVCAR-8; conditions: read-out: apparent Kd; compound concentrations: 100 nM and 1000 nM (sheet 'Samples'), CATDS: 0.104444124059675; n = 1
# [11] = test system: PIK3CG; design: species or system human, MV4-11 + K-562 + COLO205 + SK-N-BE2 + OVCAR-8; conditions: read-out: apparent Kd; compound concentrations: 100 nM and 1000 nM (sheet 'Samples'), CATDS: 0.203728906999049; n = 1
# [12] = target: Q6ZSR9 (human, UniProt Q6ZSR9); design: species or system MV4-11 + K-562 + COLO205 + SK-N-BE2 + OVCAR-8; conditions: read-out: apparent Kd; compound concentrations: 100 nM and 1000 nM (sheet 'Samples'), CATDS: 0.122629729389454; n = 1
# [13] = test system: ULK3; design: species or system human, MV4-11 + K-562 + COLO205 + SK-N-BE2 + OVCAR-8; conditions: read-out: apparent Kd; compound concentrations: 100 nM and 1000 nM (sheet 'Samples'), CATDS: 0.13028538158994399; n = 1
# [14] = test system: GSK3A; design: species or system human, MV4-11 + K-562 + COLO205 + SK-N-BE2 + OVCAR-8; conditions: read-out: apparent Kd; compound concentrations: 100 nM and 1000 nM (sheet 'Samples'), CATDS: 0.39261135326021201; n = 1
# [15] = test system: GSK3B; design: species or system human, MV4-11 + K-562 + COLO205 + SK-N-BE2 + OVCAR-8; conditions: read-out: apparent Kd; compound concentrations: 100 nM and 1000 nM (sheet 'Samples'), CATDS: 0.34419414793352499; n = 1
# [16] = test system: AKT2; design: species or system human, MV4-11 + K-562 + COLO205 + SK-N-BE2 + OVCAR-8; conditions: read-out: apparent Kd; compound concentrations:100 nM and 1000 nM (sheet 'Samples'); n = 1
# [17] = test system: CDK17; design: species or system human, MV4-11 + K-562 + COLO205 + SK-N-BE2 + OVCAR-8; conditions: read-out: apparent Kd; compound concentrations:100 nM and 1000 nM (sheet 'Samples'); n = 1
# [18] = test system: CIT; design: species or system human, MV4-11 + K-562 + COLO205 + SK-N-BE2 + OVCAR-8; conditions: read-out: apparent Kd; compound concentrations:100 nM and 1000 nM (sheet 'Samples'); n = 1
# [19] = test system: DCTPP1; design: species or system human, MV4-11 + K-562 + COLO205 + SK-N-BE2 + OVCAR-8; conditions: read-out: apparent Kd; compound concentrations:100 nM and 1000 nM (sheet 'Samples'); n = 1
# [20] = test system: EPHA1; design: species or system human, MV4-11 + K-562 + COLO205 + SK-N-BE2 + OVCAR-8; conditions: read-out: apparent Kd; compound concentrations:100 nM and 1000 nM (sheet 'Samples'); n = 1
# [21] = test system: EPHB6; design: species or system human, MV4-11 + K-562 + COLO205 + SK-N-BE2 + OVCAR-8; conditions: read-out: apparent Kd; compound concentrations:100 nM and 1000 nM (sheet 'Samples'); n = 1
# [22] = test system: ERBB3; design: species or system human, MV4-11 + K-562 + COLO205 + SK-N-BE2 + OVCAR-8; conditions: read-out: apparent Kd; compound concentrations:100 nM and 1000 nM (sheet 'Samples'); n = 1
# [23] = test system: ERN2; design: species or system human, MV4-11 + K-562 + COLO205 + SK-N-BE2 + OVCAR-8; conditions: read-out: apparent Kd; compound concentrations:100 nM and 1000 nM (sheet 'Samples'); n = 1
# [24] = test system: IGF1R; design: species or system human, MV4-11 + K-562 + COLO205 + SK-N-BE2 + OVCAR-8; conditions: read-out: apparent Kd; compound concentrations:100 nM and 1000 nM (sheet 'Samples'); n = 1
# [25] = test system: MELK; design: species or system human, MV4-11 + K-562 + COLO205 + SK-N-BE2 + OVCAR-8; conditions: read-out: apparent Kd; compound concentrations:100 nM and 1000 nM (sheet 'Samples'); n = 1
# [26] = test system: PDGFRB; design: species or system human, MV4-11 + K-562 + COLO205 + SK-N-BE2 + OVCAR-8; conditions: read-out: apparent Kd; compound concentrations:100 nM and 1000 nM (sheet 'Samples'); n = 1
# [27] = test system: PYGL; design: species or system human, MV4-11 + K-562 + COLO205 + SK-N-BE2 + OVCAR-8; conditions: read-out: apparent Kd; compound concentrations:100 nM and 1000 nM (sheet 'Samples'); n = 1
# [28] = test system: RIOK2; design: species or system human, MV4-11 + K-562 + COLO205 + SK-N-BE2 + OVCAR-8; conditions: read-out: apparent Kd; compound concentrations:100 nM and 1000 nM (sheet 'Samples'); n = 1
# [29] = test system: TTN; design: species or system human, MV4-11 + K-562 + COLO205 + SK-N-BE2 + OVCAR-8; conditions: read-out: apparent Kd; compound concentrations:100 nM and 1000 nM (sheet 'Samples'); n = 1
# [30] = test system: ADRBK1; design: species or system human, MV4-11 + K-562 + COLO205 + SK-N-BE2 + OVCAR-8; conditions: read-out: apparent Kd; compound concentrations:100 nM and 1000 nM (sheet 'Samples'); n = 1
# [31] = test system: MAPK11; design: species or system human, MV4-11 + K-562 + COLO205 + SK-N-BE2 + OVCAR-8; conditions: read-out: apparent Kd; compound concentrations:100 nM and 1000 nM (sheet 'Samples'); n = 1
# [32] = test system: MAPKAPK2; design: species or system human, MV4-11 + K-562 + COLO205 + SK-N-BE2 + OVCAR-8; conditions: read-out: apparent Kd; compound concentrations:100 nM and 1000 nM (sheet 'Samples'); n = 1
# [33] = compound concentrations:100 nM and 1000 nM (sheet 'Samples')
# Sequence of Q6ZSR9 (Q6ZSR9 whole entry, looked up): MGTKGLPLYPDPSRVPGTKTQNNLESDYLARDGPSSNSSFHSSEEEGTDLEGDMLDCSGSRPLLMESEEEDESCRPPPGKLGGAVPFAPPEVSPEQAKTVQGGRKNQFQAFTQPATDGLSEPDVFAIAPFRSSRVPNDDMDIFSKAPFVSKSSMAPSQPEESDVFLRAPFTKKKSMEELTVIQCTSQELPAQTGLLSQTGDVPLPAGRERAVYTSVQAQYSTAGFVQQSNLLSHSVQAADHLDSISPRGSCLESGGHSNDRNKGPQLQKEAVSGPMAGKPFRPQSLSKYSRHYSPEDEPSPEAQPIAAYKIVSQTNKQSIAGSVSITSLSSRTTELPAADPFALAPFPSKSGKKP
smiles,measurement,setting,value
C=CC(=O)Nc1cc(-n2c(=O)ccc3cnc4ccc(-c5ccc(NS(C)(=O)=O)cc5)cc4c32)ccc1C [BMX-IN-1],potency estimated from few doses,[1]; [33],1160 nM
same,potency estimated from few doses,[2],186 nM
same,potency estimated from few doses,[3],466 nM
same,potency estimated from few doses,[4],1530 nM
same,potency estimated from few doses,[5],540 nM
same,potency estimated from few doses,[6],782 nM
COc1cc(Nc2nccc(N3CCC(NS(=O)(=O)c4ccc(NC(C)=O)cc4)CC3)n2)cc(OC)c1OC [GSK1379825A],potency estimated from few doses,[7],1000 nM
same,potency estimated from few doses,[8],921 nM
same,potency estimated from few doses,[9],610 nM
same,potency estimated from few doses,[10],2360 nM
same,potency estimated from few doses,[11],547 nM
same,potency estimated from few doses,[12],1490 nM
same,potency estimated from few doses,[13],1280 nM
Cc1ccc(C)c(C2=C(c3cn(C)c4ccccc34)C(=O)NC2=O)c1 [RO0317699-000],potency estimated from few doses,"[1]; compound concentrations: 100 nM and 1000 nM (sheet 'Samples'), CATDS: 0.28187952548436401",629 nM
same,potency estimated from few doses,[14],316 nM
same,potency estimated from few doses,[15],404 nM
CNc1nc(-c2ccc3c(N)n[nH]c3c2)cc(N2C[C@@H](C(=O)NC3CCCCC3)CC[C@H]2C)n1 [GSK2334470],potency estimated from few doses,[1]; [33],1180 nM
same,potency estimated from few doses,[16],1570 nM
same,potency estimated from few doses,[17],2130 nM
same,potency estimated from few doses,[18],1430 nM
same,potency estimated from few doses,[19],1890 nM
same,potency estimated from few doses,[20],845 nM
same,potency estimated from few doses,[21],1840 nM
same,potency estimated from few doses,[22],1360 nM
same,potency estimated from few doses,[23],1440 nM
same,potency estimated from few doses,[24],2360 nM
same,potency estimated from few doses,[3],470 nM
same,potency estimated from few doses,[25],1640 nM
same,potency estimated from few doses,[26],1950 nM
same,potency estimated from few doses,[27],2020 nM
same,potency estimated from few doses,[28],2110 nM
same,potency estimated from few doses,[29],945 nM
O=C(Nc1cccc(-c2nn3ncccc3c2-c2ccnc(Nc3cccc(C(F)(F)F)c3)n2)c1)c1c(F)cccc1F [GSK299495A],potency estimated from few doses,"[1]; compound concentrations: 100 nM and 1000 nM (sheet 'Samples'), CATDS: 1",233 nM
CNC(=O)c1ccc(C)c(-n2c(C)cc(OCc3ccc(F)cc3F)c(Br)c2=O)c1 [PFE-PKIS_41],potency estimated from few doses,[1]; [33],1260 nM
same,potency estimated from few doses,[30],1490 nM
same,potency estimated from few doses,[31],34.7 nM
same,potency estimated from few doses,[32],23.3 nM
